Results filed as inconclusive are left out. The source made the active and inactive calls. Unless noted, the call rests on the fitted dose curve.
Key:
[1] = Nuclear factor erythroid 2-related factor 2/antioxidant responsive element (Nrf2/ARE) small molecule agonists: qHTS cell viability counter screen in human keratinocytes (AID 1919968; active means well fitted curve in the direction sought with a large enough effect in the repeat runs; an effect the other way counts as inactive or inconclusive; further: nearly all actives have a fitted effect of over 55% in size; further: potency means the concentration at half of the fitted maximal effect)
Summary of the method: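 Parallel cytotoxicity read: KeratinoSens HaCaT cells, compound treatment 23 h, viability by CellTiter-Fluor fluorescence 1 h post-reagent.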

[2] = Nuclear factor erythroid 2-related factor 2/antioxidant responsive element (Nrf2/ARE) small molecule agonists: luciferase reporter gene qHTS assay in human keratinocytes (AID 1919969); further: nearly all actives have a fitted effect of over 35% in size; further: potency means the concentration at half of the fitted maximal effect
[3] = target: Gonadotropin-releasing hormone receptor (Homo sapiens) (UniProt P30968); experiment: Human gonadotropin-releasing hormone receptor (GnRHR) small molecule agonists, calcium flux assay in GnRHR-HEK293 cells (AID 1920063); further: nearly all actives have a fitted effect of over 35% in size
Summary of the method: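 Calcium flux, agonist mode, human GnRHR stably integrated in HEK293; dye 1 h at 37 C before compound; Ex/Em=480/540 kinetic read, 3 min; 15 concentrations, triplicate.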

[4] = target: KiSS-1 receptor (Homo sapiens) (UniProt Q969F8); experiment: Human kisspeptin (KISS1R) small molecule agonists, calcium flux assay in KISS1R-HEK293 cells (AID 1920064; active means well fitted curve in the direction sought with a large enough effect in the repeat runs; an effect the other way counts as inactive or inconclusive)
Summary of the method: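 Triplicate 15-concentration series were applied to dye-loaded human KISS1R HEK293 cells, and agonist-evoked calcium fluorescence was captured for 3 min.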

[5] = G protein-coupled receptor (GPCR) small molecule agonists, calcium flux assay: HEK293 wild type cell line counter screen (AID 1920065)
Summary of the method: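 Non-specific calcium responders were flagged by adding DMSO-dissolved compounds to dye-loaded cells and reading 480/540 nm fluorescence each second for 3 min; ATP served as positive control.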

[6] = p53 small molecule agonists, cell-based qHTS assay with human liver microsomes (AID 1963577);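 further: p53 response element beta-lactamase reporter cells with liver microsomes plus NADPH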
Summary of the method: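 p53RE-bla cells; 5 h settle, 37 C/5% CO2; cpd + HLM 0.5 mg/mL + NADPH 0.5 mg/mL (final); 16 h 37 C; LiveBLAzer 2 h RT dark; fluorescence readout.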

[7] = p53 small molecule agonists, cell-based qHTS assay with rat liver microsomes (AID 1963578); further: potency means the concentration at half of the fitted maximal effect
Summary of the method: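 Rat liver microsome activation: microsomes 0.5 mg/mL, NADPH 0.5 mg/mL final; p53RE-bla cells, 16 h 37 C; LiveBLAzer readout, 2 h RT dark.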

[8] = p53 small molecule agonists, cell-based qHTS assay with human liver microsomes: qHTS cell viability counter screen (AID 1963579); further: nearly all actives have a fitted effect of over 45% in size; further: potency means the concentration at half of the fitted maximal effect
Summary of the method: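 Luminescent CellTiter-Glo read-out, 30 min at room temperature, gauged cytotoxicity in p53RE-bla cells exposed 16 h at 37 C to DMSO-dissolved compounds with metabolic activation by human liver microsomes and NADPH, each 0.5 mg/mL final.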

[9] = p53 small molecule agonists, cell-based qHTS assay with rat liver microsomes: qHTS cell viability counter screen (AID 1963580); further: nearly all actives have a fitted effect of over 45% in size; further: potency means the concentration at half of the fitted maximal effect
Summary of the method: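 Cytotoxicity counter screen: intracellular ATP measured by CellTiter-Glo luminescence in the same wells as the beta-lactamase reporter read, on HCT-116 p53RE-bla cells exposed 16 h at 37 C to compounds with rat liver microsomes and NADPH, each 0.5 mg/mL final.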

[10] = p53 small molecule agonists, cell-based qHTS assay: qHTS cell viability counter screen (AID 1963581); further: nearly all actives have a fitted effect of over 45% in size; further: potency means the concentration at half of the fitted maximal effect
Summary of the method: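 Multiplexed with the reporter read, a CellTiter-Glo step (30 min, room temperature) gauges ATP-based viability of HCT-116 p53RE-bla cells after 16 h compound incubation at 37 C.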

[11] = target: 5-hydroxytryptamine receptor 2A (Homo sapiens) (UniProt P28223); experiment: 5-hydroxytryptamine receptor 2A (HTR2A) small molecule antagonists, cell-based qHTS assay (AID 1963586); further: nearly all actives have a fitted effect of over 45% in size
Summary of the method: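 CHO cells stably expressing human HTR2A were plated for 18 h at 37 C, then loaded with calcium dye for 1 h. Compounds were preincubated 5 min at room temperature before DOI (4 nM solution) was added. Kinetic fluorescence was read for 3 min.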

[12] = target: 5-hydroxytryptamine receptor 2A (Homo sapiens) (UniProt P28223); experiment: 5-hydroxytryptamine receptor 2A (HTR2A) small molecule agonists, cell-based qHTS assay (AID 1963587); further: nearly all actives have a fitted effect of over 30% in size
Summary of the method: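 CHO cells stably expressing human HTR2A, plated 18 h, loaded with calcium dye 1 h at 37 C. Agonist mode: compounds added and intracellular calcium fluorescence recorded kinetically for 2 min at 1 sec intervals.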

[13] = target: Muscarinic acetylcholine receptor M1 (Homo sapiens) (UniProt P11229); experiment: Cholinergic receptor muscarinic 1 (CHRM1) small molecule agonists, cell-based qHTS assay (AID 1963589); further: nearly all actives have a fitted effect of over 35% in size
Summary of the method: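 qHTS, 15-point titration, 3 independent runs: compounds pin-transferred onto dye-loaded CHRM1-CHO cells (human M1), calcium fluorescence followed every second to detect agonism.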

[14] = cAMP Responsive Elements (CRE) small molecule agonists, cell-based qHTS assay (AID 1963590)
Summary of the method: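 Quantitative HTS for CRE agonists: HEK 293T CRE-bla cells, overnight plating, 3 h compound incubation at 37 C/5% CO2, then 2 h room-temperature LiveBLAzer B/G FRET substrate loading.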

[15] = target: Beta-2 adrenergic receptor (Homo sapiens) (UniProt P07550); experiment: Adrenergic beta2 receptor (ADRB2) small molecule antagonists, cell-based qHTS assay (AID 1963592); further: series mostly up to about 92 µM; nearly all actives have a fitted effect of over 50% in size
Summary of the method: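 Assay format: CHO-ADRB2 cells, 18-20hr seeding at 37C/5% CO2, then compound plus 1nM isoproterenol agonist mix for 0.5hr RT. Homogeneous time-resolved fluorescence cAMP detection after 1hr, expressed as 665/615 nm ratio.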

[16] = target: D(2) dopamine receptor (Homo sapiens) (UniProt P14416); experiment: Dopamine D2 receptor (DRD2) small molecule agonists, cell-based qHTS assay (AID 1963594); further: nearly all actives have a fitted effect of over 35% in size
Summary of the method: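 HEK293 cells stably expressing human DRD2, pre-treated with PDE inhibitor Ro20-1724 (0.1 mM final) and compound 10 min at room temperature, then stimulated with NKH477 (200nM […]) for 30 min. cAMP read by HTRF (665/620 nm).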

[17] = target: D(2) dopamine receptor (Homo sapiens) (UniProt P14416); experiment: Dopamine D2 receptor (DRD2) small molecule antagonists, cell-based qHTS assay (AID 1963595; active means well fitted inhibition curve with a large enough effect in the signal ratio in the repeat runs, with a control signal flat; the % refers to the signal ratio)
Summary of the method: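 Antagonist mode in DRD2-HEK293 cells: after compound addition with 0.1 mM Ro20-1724, cells received quinpirole (12 nM) and NKH477 (200 nM) for 30 min at room temperature; HTRF cAMP read after 1 h detection.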

[18] = cAMP Responsive Elements (CRE) small molecule antagonists, cell-based qHTS assay (AID 1963591; active means well fitted inhibition curve with a large enough effect in the signal ratio in the repeat runs, not every such curve was filed as active; the % refers to the signal ratio)
Summary of the method: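 Fluorescence intensity from cleaved LiveBLAzer B/G substrate (2 h, room temperature) quantified CRE-bla activity in HEK 293T cells exposed 3 h to compound with 0.25 uM final NKH477.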

[19] = target: Muscarinic acetylcholine receptor M1 (Homo sapiens) (UniProt P11229); experiment: Cholinergic receptor muscarinic 1 (CHRM1) small molecule antagonists, cell-based qHTS assay (AID 1963588); further: nearly all actives have a fitted effect of over 40% in size
Summary of the method: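 Compounds were tested at 15 concentrations in three independent runs. Dye-loaded CHRM1-CHO cells were exposed 5 min at room temperature before stimulation by acetylcholine added at 50nM. Intracellular calcium was read kinetically on FDSS for 3 min.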
On the % scale 0 is the no-effect control and ±100 the full control effect.

Chain of Gonadotropin-releasing hormone receptor (Homo sapiens) (P30968 whole entry, looked up): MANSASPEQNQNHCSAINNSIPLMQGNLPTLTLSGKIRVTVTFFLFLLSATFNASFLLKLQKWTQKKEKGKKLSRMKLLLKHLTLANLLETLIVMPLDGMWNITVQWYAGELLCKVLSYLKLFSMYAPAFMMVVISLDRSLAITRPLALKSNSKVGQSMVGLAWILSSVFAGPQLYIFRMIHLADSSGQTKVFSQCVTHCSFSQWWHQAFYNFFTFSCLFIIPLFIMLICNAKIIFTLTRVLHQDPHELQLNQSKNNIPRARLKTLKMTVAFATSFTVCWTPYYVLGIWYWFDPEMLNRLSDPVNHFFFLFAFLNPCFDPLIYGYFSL
Chain of 5-hydroxytryptamine receptor 2A (Homo sapiens) (P28223 whole entry, looked up): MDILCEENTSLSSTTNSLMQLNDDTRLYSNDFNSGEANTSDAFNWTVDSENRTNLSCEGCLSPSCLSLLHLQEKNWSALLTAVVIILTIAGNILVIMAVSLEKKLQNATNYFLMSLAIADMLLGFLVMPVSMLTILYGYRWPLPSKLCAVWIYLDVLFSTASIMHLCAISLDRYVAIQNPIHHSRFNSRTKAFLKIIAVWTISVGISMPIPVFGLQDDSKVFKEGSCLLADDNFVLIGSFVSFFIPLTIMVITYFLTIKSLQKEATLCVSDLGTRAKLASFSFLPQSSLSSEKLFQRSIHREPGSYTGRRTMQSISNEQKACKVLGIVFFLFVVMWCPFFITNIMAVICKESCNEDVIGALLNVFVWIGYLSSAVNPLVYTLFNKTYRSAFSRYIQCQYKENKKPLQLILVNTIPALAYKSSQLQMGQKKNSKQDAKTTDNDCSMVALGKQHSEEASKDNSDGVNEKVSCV
Chain of KiSS-1 receptor (Homo sapiens) (Q969F8 whole entry, looked up): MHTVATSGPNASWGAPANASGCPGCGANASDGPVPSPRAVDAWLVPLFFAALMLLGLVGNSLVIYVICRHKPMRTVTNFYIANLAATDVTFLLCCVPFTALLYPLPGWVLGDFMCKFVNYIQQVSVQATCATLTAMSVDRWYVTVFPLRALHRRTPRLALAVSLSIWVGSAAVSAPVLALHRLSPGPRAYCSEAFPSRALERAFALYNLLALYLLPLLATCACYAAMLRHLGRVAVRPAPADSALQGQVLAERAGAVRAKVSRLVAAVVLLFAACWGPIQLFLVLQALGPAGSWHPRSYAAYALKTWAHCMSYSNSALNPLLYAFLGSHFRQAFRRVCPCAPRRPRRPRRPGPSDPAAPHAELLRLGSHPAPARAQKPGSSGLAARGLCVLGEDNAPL
Chain of Beta-2 adrenergic receptor (Homo sapiens) (P07550 whole entry, looked up): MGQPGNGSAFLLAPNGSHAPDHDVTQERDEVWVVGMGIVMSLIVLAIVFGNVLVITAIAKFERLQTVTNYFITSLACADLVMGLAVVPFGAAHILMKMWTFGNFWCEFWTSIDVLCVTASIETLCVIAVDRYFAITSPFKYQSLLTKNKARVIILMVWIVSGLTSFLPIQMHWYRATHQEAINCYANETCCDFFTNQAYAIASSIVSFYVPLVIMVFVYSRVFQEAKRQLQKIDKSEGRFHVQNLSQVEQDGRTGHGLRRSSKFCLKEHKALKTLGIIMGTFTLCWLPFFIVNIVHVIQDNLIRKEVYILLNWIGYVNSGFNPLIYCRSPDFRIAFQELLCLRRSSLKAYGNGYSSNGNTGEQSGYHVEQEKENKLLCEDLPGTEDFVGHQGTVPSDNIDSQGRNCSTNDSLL
Chain of Muscarinic acetylcholine receptor M1 (Homo sapiens) (P11229 whole entry, looked up): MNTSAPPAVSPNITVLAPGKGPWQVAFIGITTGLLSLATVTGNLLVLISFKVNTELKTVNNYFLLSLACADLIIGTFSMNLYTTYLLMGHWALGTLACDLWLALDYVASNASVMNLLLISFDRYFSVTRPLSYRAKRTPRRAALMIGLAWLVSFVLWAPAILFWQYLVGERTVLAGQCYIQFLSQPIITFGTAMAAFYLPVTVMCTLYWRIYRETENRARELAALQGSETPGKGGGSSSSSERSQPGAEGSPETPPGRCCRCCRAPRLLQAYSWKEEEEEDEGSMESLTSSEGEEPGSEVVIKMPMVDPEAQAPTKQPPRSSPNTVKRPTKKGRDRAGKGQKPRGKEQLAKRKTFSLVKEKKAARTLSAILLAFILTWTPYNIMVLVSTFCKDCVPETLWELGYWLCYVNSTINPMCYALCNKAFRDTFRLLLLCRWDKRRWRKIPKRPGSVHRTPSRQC
Chain of D(2) dopamine receptor (Homo sapiens) (P14416 whole entry, looked up): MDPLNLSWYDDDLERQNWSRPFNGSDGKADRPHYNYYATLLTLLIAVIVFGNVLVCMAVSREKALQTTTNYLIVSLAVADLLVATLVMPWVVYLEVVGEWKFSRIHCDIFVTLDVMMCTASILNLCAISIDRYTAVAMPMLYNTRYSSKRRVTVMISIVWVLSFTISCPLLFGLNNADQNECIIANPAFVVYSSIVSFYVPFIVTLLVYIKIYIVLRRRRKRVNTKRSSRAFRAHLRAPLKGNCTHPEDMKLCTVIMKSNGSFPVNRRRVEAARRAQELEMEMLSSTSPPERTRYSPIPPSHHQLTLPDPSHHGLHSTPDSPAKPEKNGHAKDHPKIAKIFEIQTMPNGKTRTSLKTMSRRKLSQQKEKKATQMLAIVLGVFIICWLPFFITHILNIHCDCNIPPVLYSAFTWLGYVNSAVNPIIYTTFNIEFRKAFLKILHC

CCOC(=O)c1c(N)sc2c1CCN(Cc1ccccc1)C2
active: Potency [7] 15.8 µM
inactive: Potency [1] | Potency [2] | Potency [3] | outcome [4] | outcome [5] | Potency [6] | Potency [8] | Potency [9] | Potency [10] | Potency [11] | Potency [12] | Potency [13] | Potency [14] | Potency [15] | Potency [16] | Potency [17]

COc1ccc(-n2nc(CCC(=O)N(C)O)cc2-c2ccc(Cl)cc2)cc1
inactive: Potency [1] | Potency [2] | Potency [3] | outcome [4] | outcome [5] | Potency [6] | Potency [7] | Potency [8] | Potency [9] | Potency [10] | Potency [11] | Potency [12] | Potency [13] | Potency [14] | Potency [18] | Potency [15] | Potency [16] | Potency [17]

CCCCCCCC
inactive: Potency [1] | Potency [2] | Potency [3] | outcome [4] | outcome [5] | Potency [6] | Potency [7] | Potency [8] | Potency [9] | Potency [10] | Potency [11] | Potency [12] | Potency [19] | Potency [14] | Potency [18] | Potency [15] | Potency [16]

Clc1nc(C(Cl)(Cl)Cl)c(Cl)c(Cl)c1Cl
inactive: Potency [3] | outcome [4] | outcome [5] | Potency [6] | Potency [7] | Potency [8] | Potency [9] | Potency [10] | Potency [11] | Potency [13] | Potency [16] | Potency [17]
active: Potency [1] 48.6 µM | Potency [2] 21.7 µM

Cc1cccc(CN2CCN(C(c3ccccc3)c3ccc(Cl)cc3)CC2)c1 (centres undefined)
active: Potency [1] 18.8 µM
inactive: Potency [2] | Potency [3] | outcome [4] | outcome [5] | Potency [6] | Potency [7] | Potency [8] | Potency [9] | Potency [10] | Potency [12] | Potency [19] | Potency [13] | Potency [14] | Potency [18] | Potency [15] | Potency [16] | Potency [17]

Cc1oc(-c2ccccc2)nc1CCOc1ccc(C[C@H](Nc2ccccc2C(=O)c2ccccc2)C(=O)O)cc1
inactive: Potency [2] | Potency [3] | outcome [4] | outcome [5] | Potency [6] | Potency [7] | Potency [11] | Potency [12] | Potency [19] | Potency [15] | Potency [16] | Potency [17]
active: Potency [1] 30.6 µM | Potency [8] 28.9 µM | Potency [9] 45.8 µM | Potency [10] 20.4 µM

CC[C@H](NC(=O)c1cc(F)ccc1NS(=O)(=O)c1cccc2cccnc12)c1ccccc1
inactive: Potency [1] | Potency [2] | Potency [3] | outcome [4] | outcome [5] | Potency [6] | Potency [7] | Potency [8] | Potency [9] | Potency [10] | Potency [11] | Potency [12] | Potency [19] | Potency [13] | Potency [16] | Potency [17]

CC(C)OC(=O)c1ccccc1
inactive: Potency [1] | Potency [2] | Potency [3] | outcome [4] | outcome [5] | Potency [6] | Potency [7] | Potency [8] | Potency [9] | Potency [10] | Potency [11] | Potency [12] | Potency [19] | Potency [14] | Potency [18] | Potency [15] | Potency [16] | Potency [17]

O=C1OC(=O)C2CCCCC12 (centres undefined)
inactive: Potency [1] | Potency [2] | Potency [3] | outcome [4] | outcome [5] | Potency [6] | Potency [7] | Potency [8] | Potency [9] | Potency [10] | Potency [11] | Potency [12] | Potency [19] | Potency [14] | Potency [18] | Potency [16] | Potency [17]

Cl[Si](Cl)(c1ccccc1)c1ccccc1
inactive: Potency [1] | Potency [2] | Potency [3] | outcome [4] | outcome [5] | Potency [6] | Potency [7] | Potency [8] | Potency [9] | Potency [10] | Potency [11] | Potency [19] | Potency [13] | Potency [14] | Potency [18] | Potency [15] | Potency [16] | Potency [17]

CCCCC(CC)CN1C(=O)C2C3C=CC(C3)C2C1=O (centres undefined)
inactive: Potency [1] | Potency [3] | outcome [4] | outcome [5] | Potency [6] | Potency [7] | Potency [8] | Potency [9] | Potency [10] | Potency [11] | Potency [12] | Potency [13] | Potency [15] | Potency [16] | Potency [17]
active: Potency [2] 54.5 µM

Cc1cc(C(C)(C)C)c(O)c(C)c1Cn1c(=O)n(Cc2c(C)cc(C(C)(C)C)c(O)c2C)c(=O)n(Cc2c(C)cc(C(C)(C)C)c(O)c2C)c1=O
inactive: Potency [1] | Potency [2] | Potency [3] | outcome [4] | outcome [5] | Potency [6] | Potency [7] | Potency [8] | Potency [9] | Potency [10] | Potency [11] | Potency [12] | Potency [19] | Potency [14] | Potency [18] | Potency [15] | Potency [16] | Potency [17]

CCOC(=O)CS
active: Potency [2] 70.5 µM
inactive: Potency [1] | Potency [3] | outcome [4] | outcome [5] | Potency [6] | Potency [7] | Potency [8] | Potency [9] | Potency [10] | Potency [12] | Potency [19] | Potency [13] | Potency [14] | Potency [18] | Potency [15] | Potency [16] | Potency [17]

C=C[Si](C)(C)Cl
inactive: activity change, negative = cytotoxicity [1] -0.368% [at 8.39 µM] | activity, positive = activation [2] -0.9% [at 8.39 µM] | activity change [3] -0.471% [at 5.22 µM, hits give high values] | activation [4] -1.18% [at 6.97 µM] | activation [5] 0.126% [at 5.23 µM] | activation [6] -12.4% [at 5.99 µM] | activation [7] 0.959% [at 5.99 µM] | activity change, negative = cytotoxicity [8] -13% [at 5.99 µM] | activity change, negative = cytotoxicity [9] 8.84% [at 5.99 µM] | activity change, negative = cytotoxicity [10] -0.14% [at 5.99 µM] | activity, negative = inhibition [11] -2.68% [at 5.62 µM] | activation [12] -0.8% [at 7.02 µM] | activation [13] 0.156% [at 6.97 µM] | activation [14] 0.4% [at 8.39 µM] | activity change, negative = inhibition [18] -10% [at 8.39 µM] | activity change, negative = inhibition [15] 2.31% [at 8.39 µM] | activation [16] 0.612% [at 8.39 µM] | activity change, negative = inhibition [17] 6.57% [at 8.38 µM]

Source: PubChem BioAssay (Tox21)
